The whole screen tested about 400,000 compounds, of which about 5,500 (1.4%) were called active. Roughly 9% stayed inconclusive and do not appear here. The sample as a whole holds a higher share of actives than the screen did. Unmarked numbers belong to inactive results. Calls come from the whole dose curve; as a rule, active = well fitted cell-killing curve with a large enough effect; inconclusive = small, poorly fitted or top-dose-only effect, or effect the other way; inactive = flat fitted curve, though single readings scatter.
Test: qHTS assay for MDR1-selective chemotherapeutics: Primary screen using the parental adenocarcinoma cell KB-3-1; note: nearly all actives have a fitted effect of over 60% in size
Conditions: KB-3-1 viability, CellTiter-Glo ATP luminescence, 72 h; series mostly up to 46.1 µM; activity change, negative = cytotoxic: at the top concentration
How it was run: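 Parental KB-3-1 adenocarcinoma cells in phenol-red-free DMEM with 10% FBS were pin-treated with compounds at several concentrations, incubated 72 h at 37 °C, and viability read by CellTiter-Glo luminescence; concentration-effect curves were fitted after normalization.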
% is set by controls: 0 for no effect and ±100 for the full control effect; potency is the fitted concentration of half-maximal effect.

| SMILES | activity change, negative = cytotoxic | Potency |
| --- | --- | --- |
| Cc1ccc(N(C)C(=O)C2CCN(S(=O)(=O)c3ccc4c(c3)CCCN4C(=O)C3CCC3)CC2)cc1 | 17.9% | – |
| CCOC(=O)C1=C(CN2CCc3ccccc32)NC(=O)NC1c1ccc(Cl)cc1 (stereo not given) | -23.1% | – |
| O=C(NC1CCN(C(=S)Nc2ccc(Cl)cc2)CC1)C1CCCCC1 | -1.98% | – |
| Cc1onc(-c2ccccc2Cl)c1C(=O)OCc1nnc(-c2ccccc2)o1 | -0.848% | – |
| CCCC(=O)Nc1nc2ccc(NC(=O)c3c(F)c(F)c(OC)c(F)c3F)cc2s1 | – | 2.59 µM (active) |
| Cc1ccc(Nc2nc3ccccc3nc2-n2nc(C)cc2C)c(Cl)c1 | 0.623% | – |
| O=C(CCl)Nc1cccc(CP(=O)(c2ccccc2)c2ccccc2)c1 | – | 13 µM (active) |
| Cc1ccc2nc(CN3CCN(S(=O)(=O)c4ccc(C)c(C)c4)CC3)oc2c1 | 5.7% | – |
| COc1ccc(-c2csc(-c3c(N)c(C(=O)c4ccc(OC)c(OC)c4)n4ccccc34)n2)cc1 | -8.22% | – |
| C/C(=N\N)c1c(-c2ccccc2)c2cc(Br)ccc2[nH]c1=O | -0.927% | – |
| Cc1ccc(C(=O)Nc2ncccc2C)cc1S(=O)(=O)N1CCOCC1 | 0.196% | – |
| CCOc1ccc(NC(=O)C(CC(C)C)N2Cc3ccccc3C2=O)cc1 (stereo not given) | -18.3% | – |
| Cc1ccc2oc(=O)c3cnn(CC(=O)N4CCN(c5cccc(Cl)c5)CC4)c3c2c1 | -1.01% | – |
| O=C(NCCC1CCCCN1S(=O)(=O)c1ccc(F)cc1)C(=O)NC1CC1 (stereo not given) | 9.7% | – |
| CC(C)CC(=O)NCC(c1ccc2c(c1)OCO2)N1CCN(c2ccc(F)cc2)CC1 (stereo not given) | -5.63% | – |
| CCC(Oc1ccccc1)C(=O)OCC(=O)Nc1c(C)nn(-c2ccccc2)c1C (stereo not given) | -0.205% | – |
| Cc1cc(C(=O)CSc2nc(N)cc(=O)[nH]2)c(C)n1CCc1ccc(Cl)cc1 | -7.4% | – |
| COc1cc(C(=O)Nc2ccc(OCc3cc(=O)n4cc(C)sc4n3)cc2)cc(OC)c1OC | -3.16% | – |
| COc1ccc(OC)c(S(=O)(=O)Nc2cccc(-c3ccc4nncn4n3)c2)c1 | -7.93% | – |
| COc1ccc(C(=O)c2oc3ccccc3c2NC(=O)COc2cccc(C)c2)cc1 | 4.39% | – |
| CCN1CCN(C(c2cccnc2)c2cc(Cl)c3cccnc3c2O)CC1 (stereo not given) | – | 7.31 µM (active) |
| O=C(Cn1nnc(-c2ccc3c(c2)OCO3)n1)NCc1ccco1 | -9.57% | – |
| CN(C)c1ccc(/C=C/c2sc3ccccc3[n+]2C)cc1 | – | 6.51 µM (active) |
| COc1ccccc1CN1CCN(Cc2cc(OC)c(OC)cc2OC)CC1 | -27.7% | – |
| O=C(c1ccc(C(F)(F)F)cc1)N1CCC(=O)N([C@H](COCc2ccccc2)Cc2ccccc2)CC1 | 0.135% | – |

| SMILES | activity change, negative = cytotoxic | Potency |
| --- | --- | --- |
| O=C(COc1ccccc1F)Nc1ccc(C(=O)OCc2cc(=O)n3nc(C4CC4)sc3n2)cc1 | 1.59% | – |
| CC1=C(C(=O)Nc2ccccc2Cl)C(c2cccs2)n2ncnc2N1 (stereo not given) | -2.1% | – |
| COc1ccc(NC(=O)c2ccc3nc(CCc4ccccc4)oc3c2)c(OC)c1 | -1.55% | – |
| COc1cccc(N2CCN(S(=O)(=O)c3ccc4c(c3)CCCN4C(C)=O)CC2)c1 | -3.09% | – |
| O=C1N(Cc2ccccc2)c2ccc(Cl)cc2C1(O)c1c[nH]c2ccccc12 (stereo not given) | 2.66% | – |
| CCC1CCCCN1C(=O)Cn1c(=O)n(CCCCCC(=O)NCc2ccccc2)c(=O)c2sccc21 (stereo not given) | 14.4% | – |
| COc1ccc2c(c1OC)C(=O)OC2Nc1nc(-c2ccccc2)cs1 (stereo not given) | – | 3.66 µM (active) |
| CC[C@]1(O)C[C@@H]2CN(CCc3c([nH]c4ccccc34)[C@@](C(=O)OC)(c3cc4c(cc3OC)N(C)[C@H]3[C@@](O)(C(=O)OC)[C@H](OC(C)=O)[C@]5(CC)C=CCN6CC[C@]43[C@@H]65)C2)C1 | – | 0.164 µM (active) |
| CCN(CC)c1ccc(NC(=O)CN2CCN(CC(=O)Nc3ccc(Cl)cc3)CC2)cc1 | -6.2% | – |
| Cc1cccc(CNC(=O)c2cnc3sc(N4CCCCC4)nn3c2=O)c1 | 5.85% | – |
| COc1ccccc1OCCCn1c(-c2ccc(Cl)cc2)nc2ccccc2c1=O | 1.77% | – |
| O=S1(=O)CCOC[C@H](CC2CCCCC2)N1Cc1ccc(F)cc1 | – | 16.4 µM (active) |
| CCOc1ccc(CCNC(=O)c2ccc3c(c2)sc2nc(-c4ccc(F)cc4)cn23)cc1OCC | -10.9% | – |
| Cn1c(=O)c2c(nc(Oc3ccc(C#N)cc3)n2Cc2ccc(Cl)cc2Cl)n(C)c1=O | -21.6% | – |
| CC(C)(C)NCc1cc(Br)ccc1OC1CCCC1 | -6.93% | – |
| CCc1nc2ccc(C(=O)N3CCN(c4cc(Cl)ccc4C)CC3)cc2nc1CC | 0% | – |
| CCOC(=O)c1ccc(NC(=O)c2c(NCc3cccc(OC)c3)sc3c2CCC3)cc1 | 1.19% | – |
| CCCCOc1ccc(NC(=O)c2cc3c(n(-c4ccc(Cl)cc4)c2=O)CCCC3=O)cc1 | -11.6% | – |
| CC(C)Oc1cccc(-c2cnc(N3CCC(C(N)=O)CC3)s2)c1 | 16.4% | – |
| CCc1ccccc1NC(=O)/C(=C/c1ccccc1)c1ccccc1 | 2.36% | – |
| CCC(=O)N1CCc2cc(S(=O)(=O)NC(Cc3ccccc3)C(=O)NCc3ccccc3)ccc21 (stereo not given) | 3.83% | – |
| Cn1c(C(=O)N2CCC(C(=O)N3CCN(c4ccccc4)CC3)CC2)cc2sccc21 | -16.4% | – |
| O=C(Nc1ccc(-c2nc3cc(NC(=O)c4ccccc4Cl)ccc3o2)cc1)c1ccccc1Cl | -9.52% | – |
| Cc1cc(C)cc(NS(=O)(=O)c2ccc(-c3cc(C)no3)s2)c1 | – | 3.26 µM (active) |
| Cc1ccccc1NC(=S)N(CCCN1CCOCC1)Cc1cccs1 | -2.7% | – |

From PubChem BioAssay AID1347075 (National Center for Advancing Translational Sciences (NCATS), 2019)
